Pf growth 48h: P. falciparum growth inhibition at 48 hours (one generation); P. falciparum luciferase growth in erythrocytes, 48 h; AID 504832; Potency, µM (doses to about 28.7 µM), without a hit: at the top dose activity change, negative = inhibition, hits mostly inhibitors; 310,000 compounds, 5.9% hits
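Luciferase-expressing P. falciparum in infected erythrocytes (2% hematocrit, 0.1% parasitemia final) in RPMI 1640/0.5% Albumax were exposed to compound for 48 hours at 37 C, 5% CO2; growth read as luminescence.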
AMA1 RON2 block: disrupts binding of P. falciparum AMA1 to RON2; AlphaScreen AMA1-biotinylated RON2 peptide binding; Potency, µM (doses to about 58.2 µM), for inactives: at the highest dose activity change, negative = inhibition, usual class: inhibitors; 360,000 compounds, 0.2% hits; AID 720542;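 further: 0% = vehicle wells and -100% = peptide control; nearly all actives have a fitted effect of over 45% in size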
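AMA1 (3D7) with his tag at 25 nM final met compounds first, then biotinylated RON2 peptide at 25 nM; detection used donor plus acceptor beads, 10 µg/mL apiece, read by AlphaScreen after 30 min at room temperature.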
VACV mCherry inh: vaccinia inhibition (mCherry reporter) | Potency, µM (series often up to 36.5 µM), without a hit: at the top dose activity change, negative = inhibition, actives largely listed as inhibitors | Vaccinia virus mCherry reporter infection, fluorescence | 310,000 compounds, 0.63% hits | AID 720579; calls by dose curve; tested in A549 cells; further: nearly all actives have a fitted effect of over 35% in size
VACV Venus inh: inhibitors of vaccinia virus (Venus reporter); Vaccinia virus Venus reporter expression, fluorescence; Potency, µM (highest dose often 36.5 µM), inactives show at the top dose activity change, negative = inhibition, usual class: inhibitors; AID 720580; 330,000 compounds, 0.46% hits; calls by dose curve; tested in A549 cells; further: nearly all actives have a fitted effect of over 30% in size
Pf growth 96h: inhibits malaria parasite growth, 96 h | P. falciparum luciferase reporter growth, 96 h | Potency, µM (highest dose often 28.7 µM), without a hit: at the top dose activity change, negative = inhibition, most hits filed as inhibitors | 320,000 compounds, 6.9% hits
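Cell-based qHTS: luciferase-tagged P. falciparum in erythrocytes (2% hematocrit, 0.05% parasitemia final) incubated with compounds for 96 hours, 37 C, 5% CO2; luciferase detection reagent then added and luminescence measured.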
Starred values were filed as active, the others as inactive; i = inactive; ? = inconclusive; . = no result given. Compounds with a hit are over-represented: about 8.7% of the library has one in this group of screens. Unless noted, the call rests on the fitted dose curve; in most records, active means well fitted curve in the direction sought with a large enough effect; inconclusive means small, poorly fitted or top-dose-only effect, or another doubt; inactive means no such curve, though single readings can be large; an effect the other way counts as inactive or inconclusive. Unless noted, on the % scale 0 is the no-effect control and ±100 the full control effect; potency means the concentration at half of the fitted maximal effect.

SMILES | Pf growth 48h | AMA1 RON2 block | VACV mCherry inh | VACV Venus inh | Pf growth 96h
CN1CCN(CP(=O)(N2CCOCC2)N2CCOCC2)CC1 | -4% | 40% | -8% | -11% | -23%
COc1cc2c(cc1NC(=O)C(C)Oc1ccccc1)oc1ccccc12 (configuration not stated) | . | . | -15% | -12% | .
COc1ccccc1N1CCN(c2ncnc3onc(C)c23)CC1 | . | . | -22% | -4% | .
Cc1c(C(=O)NC(C)(C)CO)sc2ncnc(NCCN(C)C)c12 | . | . | -13% | -4% | .
Cc1cccc(Nc2nnc(SC(C)C(=O)NC3CC3)s2)c1 (configuration not stated) | 13µM* | -4% | . | . | 10µM*
CNC[C@H](CC1CCCCC1)NC[C@H](Cc1ccccc1)NCCC12CC3CC(CC(C3)C1)C2 | ? | 47% | ? | 10µM* | 2.1µM*
O=C(NCCOc1ccccc1)c1ccccc1Cl | 108% | 1% | -8% | -7% | 20%
CCOc1ccc(C(=O)Nc2ccc3nn(-c4ccc(OC)c(Cl)c4)nc3c2)cc1 | . | . | -2% | -5% | .
Cc1cccc(CCNC(=O)C2CCCN(S(=O)(=O)c3cccc4nsnc34)C2)c1 (configuration not stated) | ? | -10% | -12% | -23% | 35%
COc1ccc(C2CC(=O)C(C3NCCc4ccccc43)=C(O)C2n2cncn2)cc1 (configuration not stated) | 17µM* | -10% | 0% | -3% | 66%
CN(C(=O)COc1ccccc1C(=O)NCCOc1ccccc1)c1ccccc1 | ? | 7% | ? | 11µM* | ?
CN(C)c1ccc(/C=C/C=C2/C=Cc3ccccc32)cc1 | . | . | 1% | -13% | .
O=C(Nc1ccc(-c2cscn2)cc1)C1CCCN(Cc2ccccc2)C1 (configuration not stated) | ? | 13% | . | . | ?
Cc1[nH]c(C)c(Cl)c(=O)c1Cl | 6µM* | . | -14% | 1% | 3.4µM*
O=Nc1c(-c2ccccc2)n(O)[n+]([O-])c1-c1ccccc1 | . | -26% | ? | 11µM* | .
CCN(CC)CCOc1cccc(C(C)C)c1 | -1% | 5% | . | -4% | -8%
CCOC(=O)c1c(NC(=O)CN(CC)CC)sc2c1CCC2 | 12µM* | 40% | -1% | -20% | 33%
O=C(c1cccc(F)c1F)N1CCOc2ccc(CN3CCN(Cc4ccccn4)CC3)cc2C1 | . | . | -15% | -11% | .
Cc1ccc(CCNC(=O)C2CCCN(S(=O)(=O)c3cccc4nsnc34)C2)cc1 (configuration not stated) | . | 20% | -19% | -4% | 4.1µM*
CC(C)c1ccc(NC(=O)C(Cc2ccccc2)NS(=O)(=O)c2ccc3c(c2)oc(=O)n3C)cc1 (configuration not stated) | . | . | -16% | -9% | .
C1=C(c2ccccc2)CCNC1 | 6% | -6% | i | -16% | 22%
CC(C)(C)CN1CCNC[C@H]1Cc1cccc2ccccc12 | ? | -1% | -12% | -19% | 9.3µM*
O=C(COc1ccc(S(=O)(=O)NC2CCCCC2)cc1Cl)NCC1CCCO1 (configuration not stated) | ? | 21% | -17% | -17% | .
Cc1[nH]c2ccccc2c1C1=CCNCC1 | 3.3µM* | 0% | . | . | -31%
CC1CCc2nn(CC(=O)Nc3cccc(C(F)(F)F)c3)c(=O)cc2C1 (configuration not stated) | . | . | -9% | -3% | .
SMILES | Pf growth 48h | AMA1 RON2 block | VACV mCherry inh | VACV Venus inh | Pf growth 96h
CC(C)OP(C)(=O)CN1CCN(CP(C)(=O)OC(C)C)CC1 (configuration not stated) | 8% | 4% | -19% | -5% | 0.52µM*
O=C(Cn1c(=O)oc2ccccc21)N1CCN(c2ccccc2)CC1 | 13% | -11% | 11% | 15% | 13µM*
COc1ccc(S(=O)(=O)n2ccc(-c3ccc4c(c3)CCC(C)(C)O4)n2)cc1 | 10µM* | -1% | -19% | -16% | 9.3µM*
CCN(C(=O)/C=C/c1ccccc1)C1CCCCC1 | 84% | 11% | -14% | -15% | 13µM*
S=c1nc2ccccc2c2nc(-c3ccccc3Cl)[nH]n12 | 1.5µM* | 104% | -8% | -24% | 1.7µM*
S=C(Nc1ccc(Cl)cc1)NC1CC2CCC(C1)N2Cc1ccccc1 (configuration not stated) | 3.3µM* | 0% | -30% | -18% | 22%
CCCC(Oc1ccc(Br)cc1)c1nc2c3cc(OC)c(OC)cc3nc(=S)n2[nH]1 (configuration not stated) | ? | 50% | i | 0% | -27%
COc1cccc(NC(=O)Cn2c(=O)n(-c3ccccc3)c(=O)c3ccc(C(=O)NCc4ccc5c(c4)OCO5)cc32)c1 | . | . | -26% | ? | .
CCCCOC(=O)c1cc(=O)[nH]c2ccc(C)cc12 | ? | 7% | i | 4% | ?
COc1cccc(C2c3[nH]c4ccccc4c3CCN2Cc2cccn2-c2ncccn2)c1 (configuration not stated) | ? | -26% | . | . | 5.2µM*
c1ccc(COc2ncnc3c2ncn3CCCNCC(c2ccccc2)c2ccccc2)cc1 | . | -22% | ? | 14µM* | .
O=C(O)CSc1cccc[n+]1[O-] | 19% | -9% | . | . | 22%
CCOc1ccc2nc(NC(=O)c3nc(SCc4ccccc4C)ncc3Cl)sc2c1 | . | . | 0% | -4% | .
Cc1ccc(Nc2nc(N)nc(CN3CCN(c4ccccc4F)CC3)n2)cc1 | ? | ? | . | . | 6.6µM*
O=C(CSc1cccc[n+]1[O-])c1cc(Cl)ccc1Cl | ? | 77% | -15% | -3% | 0.83µM*
Cc1cccc(CN2CCCC(C(=O)Nc3ccc(-c4cscn4)cc3)C2)c1 (configuration not stated) | ? | -9% | -30% | ? | 9.3µM*
CCOc1ccc(/C=C/C(=O)Nc2ccc(C(N)=O)cc2)cc1OC | 9% | 5% | 0% | -1% | -13%
Cc1ccc(-n2nnnc2SCC(=O)Nc2ccc3c(c2)OCCO3)cc1C | 24% | 29% | . | -20% | ?
S=C=Nc1cccc(C2(N3CCCCC3)CCCCC2)c1 | 2.6µM* | -5% | -23% | -28% | 1.7µM*
COc1cc2c(cc1NC(=O)CN1CCN(S(=O)(=O)c3ccc(C)cc3)CC1)oc1ccccc12 | 6% | 1% | i | -13% | 17%
COc1ccc(S(=O)(=O)NC2CCCC2)cc1Cl | 13% | 8% | . | . | 66%
COc1ccc(CCNC(=O)CCc2c(C)nc3cc(-c4ccccc4OC)nn3c2C)c(OC)c1 | . | . | -25% | -21% | .
CC1(C)CC(=O)C2=C(C1)NC(SCC(N)=O)=C(C#N)C21CCCCC1 | ? | 2% | . | -27% | 0.17µM*
O=C(CCc1nnc2n(Cc3ccc(Cl)cc3)c(=O)c3ccccc3n12)NCCN1CCCC1 | ? | -1% | -8% | ? | ?
Cn1c(=O)c(=O)n(C)c2cc(S(=O)(=O)CCC(=O)Nc3cccc(C(F)(F)F)c3)ccc21 | 10% | -2% | ? | -23% | 10µM*
CN(C)c1ccc(/C=N\Nc2nc(-c3ccccc3)cc(=O)[nH]2)cc1 | 2.3µM* | -1% | . | . | 2.3µM*

Bioassay records from PubChem.
